Data taken from PubChem BioAssay AID2177 (The Scripps Research Institute Molecular Screening Center, 2009).
Screen size: about 320,000 compounds; about 1,200 (0.38%) were called active.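 How the source made its calls: active means inhibition above the screen-wide mean plus 3 SD, limit set per campaign (cut at about 26% in these data); inactive means the rest.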 The full list was thinned out, with actives kept by preference.

Molecular target: Acyl-protein thioesterase 2 (Homo sapiens) (UniProt O95372)
Sequence (O95372 whole entry, looked up): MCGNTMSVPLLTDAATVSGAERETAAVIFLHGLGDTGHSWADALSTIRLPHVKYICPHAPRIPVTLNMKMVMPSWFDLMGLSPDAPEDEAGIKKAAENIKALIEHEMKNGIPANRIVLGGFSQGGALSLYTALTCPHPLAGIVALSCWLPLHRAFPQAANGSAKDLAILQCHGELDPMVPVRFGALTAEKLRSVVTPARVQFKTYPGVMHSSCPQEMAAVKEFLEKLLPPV
Test: inhibition of human lysophospholipase 2 – biochemical, fluorescence polarization, FP-Rh probe ABPP, counter-screen for PME1 inhibitor project, primary screen (AID 2177);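 further: 0% = LYPLA2 with DMSO and 100% = wells lacking LYPLA2 enzyme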
Settings: recombinant LYPLA2, FP-Rh probe fluorescence polarization; at 5.9 µM; hits give high values

| SMILES | inhibition |
| --- | --- |
| CCC1CCCCN1C(=O)CSc1nc2c(c(=O)n(C)c(=O)n2C)n1C (centres undefined) | 1.22% (inactive) |
| Cc1cc(SCC(=O)NCCN2C(=O)CSC2=O)nc2ccccc12 | -4.03% (inactive) |
| Cc1ccc(C(c2sc3nc(C)nn3c2O)N2CCN(c3ccccc3)CC2)cc1 (centres undefined) | 1.64% (inactive) |
| CC(C)N(Cc1ccccc1)C(=O)COC(=O)c1ccccc1SCC(=O)N1CCCC1 | 1.65% (inactive) |
| CC(=O)N1c2ccc(S(=O)(=O)N3CCC(C(=O)NC4CCCCC4C)CC3)cc2CC1C (centres undefined) | -1.87% (inactive) |
| CCN(CC)C(=O)CC1(c2ccccc2OC)CCOC(C(C)C)C1 (centres undefined) | 27.5% (active) |
| COc1ccc(N2CCN(C(=O)COc3ccc4c(C)cc(=O)oc4c3)CC2)cc1 | 11.7% (inactive) |
| O=C(CSCc1ccc([N+](=O)[O-])cc1)Nc1cccc(C(=O)Nc2ccccc2C(=O)O)c1 | -6.72% (inactive) |
| COCCOC(=O)c1sc(=S)n(CCOC)c1N | 34.7% (active) |
| COc1ccc(N2CCN(C(=O)c3ccc4c(Cl)c5c(nc4c3)CCCC5)CC2)cc1 | 7.7% (inactive) |
| COc1ccc([N+](=O)[O-])cc1C1NN=C(c2cccc3ccccc23)S1 (centres undefined) | 7.57% (inactive) |
| COc1ccc(N2CCN(C(=O)c3cccs3)CC2)cc1 | 8.83% (inactive) |
| COc1cc(C(=O)NCc2ccc3c(c2)cc(C)n3C)cc(OC)c1OC | 6.1% (inactive) |
| Oc1ccc(N=Cc2c(O)ccc3ccccc23)cc1 | 32.3% (active) |
| CCC(=O)c1ccc(OCC(O)CN2CCN(c3cccc(C(F)(F)F)c3)CC2)cc1 (centres undefined) | 64.8% (active) |
| Cc1ccc(N2CCN(C3=NC(=O)/C(=C\c4cccs4)S3)CC2)cc1 | 51.7% (active) |
| CN=C1S/C(=C\c2c(OC)cc(OC)cc2OC)C(=O)N1C | -0.06% (inactive) |
| CCc1ccc(C2C(C#N)=C(N)Oc3n[nH]c(CC(=O)OC)c32)cc1 (centres undefined) | 5.23% (inactive) |
| O=c1[nH]n(-c2ccc([N+](=O)[O-])cc2)c(=O)c2ccccc12 | 33.6% (active) |
| COc1cc(NS(=O)(=O)c2ccc3ccccc3c2)c2ncccc2c1 | -11.9% (inactive) |
| COc1cccc(N(C(=O)c2ccn[nH]2)C2(C(=O)Nc3c(C)cccc3C)CCCCC2)c1 | -1.38% (inactive) |
| CCOc1ccc(C(=O)NC(=S)Nc2ccc(NC(=O)C(C)C)cc2)cc1[N+](=O)[O-] | 19.4% (inactive) |
| Cc1ccccc1OCC(O)CN1CCN(c2ccccn2)CC1 (centres undefined) | -3.92% (inactive) |
| Oc1c(C(c2cccs2)N2CCN(c3ccc(F)cc3)CC2)sc2ncnn12 (centres undefined) | -5.69% (inactive) |

| SMILES | inhibition |
| --- | --- |
| Cc1ccc(N2CCN(c3ccc(C)cc3)C2c2ccccn2)cc1 | 3.84% (inactive) |
| O=C(CC1SC(N2CCCC2)=NC1=O)Nc1ccc(C(=O)NCCc2ccc(F)cc2)cc1 (centres undefined) | 34.5% (active) |
| O=C(Nc1ccccc1Cl)/C(Cl)=C(\Cl)S(=O)c1ccccc1 (centres undefined) | -37.3% (inactive) |
| c1ccc(-c2ccnc3nc(-n4cccc4)nn23)cc1 | 5.32% (inactive) |
| CCCC(=O)N(CCc1ccccc1)Cc1nc2ccccc2c(=O)[nH]1 | -5.43% (inactive) |
| CCOc1ncccc1C(=O)N(CC)CC(=O)Nc1ccc(NC(C)=O)cc1 | -2.58% (inactive) |
| Cc1[nH]c2ccccc2c1C(=O)C(C)Sc1nnc(C2CC2)o1 (centres undefined) | 1.82% (inactive) |
| CCNC(=S)N1CCN(C(=O)c2ccco2)CC1 | 2.65% (inactive) |
| O=C(Nc1ccncc1)c1ccccc1[N+](=O)[O-] | 2.96% (inactive) |
| NS(=O)(=O)c1ccc(N=Nc2c(O)[nH]c3ccc(Br)cc23)cc1 | 1.06% (inactive) |
| O=C(COc1ccc(Cl)cc1)N1CCN(S(=O)(=O)c2ccc(Cl)cc2)CC1 | -0.85% (inactive) |
| O=C(Cc1ccccn1)c1ccc(O)cc1O | -2.59% (inactive) |
| CC(=O)Nc1ccc(NC(=O)CN2C(=O)COc3ccc(S(=O)(=O)N4CCCCC4)cc32)cc1 | -8.84% (inactive) |
| CCOC(=O)c1cc2cc(-c3c(C(=O)OCC)oc4cc(O)cc(O)c4c3=O)ccc2o1 | 33.9% (active) |
| O=[N+]([O-])c1ccc(N2CCN(CC(O)COc3ccccc3)CC2)cc1 (centres undefined) | 29.5% (active) |
| COc1ccc2c(c1)C=CC1(O2)N(CCO)c2ccccc2C1(C)C (centres undefined) | -20.1% (inactive) |
| Clc1ccc(C2=CSC3=Nc4cccc5cccc(c45)N23)cc1 | 0.51% (inactive) |
| COc1ccc(NC(=O)COC(=O)c2ccc(NS(=O)(=O)/C=C/c3ccccc3)cc2)cc1 | -12% (inactive) |
| O=C(Nc1ccc(N2CCN(C(=O)c3ccccc3)CC2)c(Cl)c1)c1cccnc1 | 27.9% (active) |
| Cc1scc(C(=O)NNC(=S)NCC(C)C)c1C | 8.57% (inactive) |
| CCOC(=O)c1c(-c2ccccc2)oc2ccc(OCC(=O)NN)cc12 | -13% (inactive) |
| CCN(CC)CCNC(=O)Cn1cnc2sc(C)c(S(=O)(=O)N3CCOCC3)c2c1=O | -2.7% (inactive) |
| Cc1ccc(N2CCN(/N=C/c3cccs3)CC2)cc1 | 6.07% (inactive) |
| O=C(COc1ccc(NC(=O)c2ccccc2[N+](=O)[O-])cc1)c1ccc(F)cc1 | 43.8% (active) |

| SMILES | inhibition |
| --- | --- |
| CC(=O)c1cc2c(cc1N)OCO2 | -2.04% (inactive) |
| CC/C(Cc1ccccc1)=N/NC(=O)CCn1nnc2ccccc21 | 9.11% (inactive) |
| Cc1nn(CC(=O)Nc2ccc3c(c2)OCO3)c(C)c1[N+](=O)[O-] | 3.02% (inactive) |
| COC(=O)c1ccc(CN2CCCC(C(=O)Nc3cccc(-n4cnnn4)c3)C2)cc1 (centres undefined) | 2.89% (inactive) |
| O=C(CN1CCN(C(=O)c2ccco2)CC1)Nc1ccc2c(c1)OCO2 | -2.14% (inactive) |
| CCOC(=O)N1CCN(c2c(NCCN3CCN(c4ccccc4F)CC3)c(=O)c2=O)CC1 | 1.74% (inactive) |
| CCOC(=O)c1cc(=O)c2ccc(OCc3ccccc3)cc2o1 | -1.62% (inactive) |
| COc1ccccc1C(=O)NC(CCSC)C(=O)NNC(=O)c1ccccc1C (centres undefined) | -3.19% (inactive) |
| CC(OC(=O)CCC(=O)c1ccccc1)C(=O)Nc1ccc(F)cc1 (centres undefined) | -5.12% (inactive) |
| COc1ccc(CN(C)C(=O)Cc2ccsc2)c(OC)c1OC | 4.71% (inactive) |
| N#Cc1c(/N=C/N2CCCC2)oc(-c2ccccc2)c1-c1ccccc1 | 4.8% (inactive) |
| OC(COc1ccc2c(c1)CCC2)CN1CCN(c2cccc(Cl)c2)CC1 (centres undefined) | 20.1% (inactive) |
| COc1ccccc1OCC(=O)O/N=C(\N)c1ccccn1 | -1.78% (inactive) |
| COc1ccc(/C=C/C(=O)Nc2c(C)nn(C)c2C)cc1COc1ccc(Br)cc1 | -4.58% (inactive) |
| Cc1cccc(OCC(O)CN2CCN(CCN3C(=O)c4cccc5cccc(c45)C3=O)CC2)c1C (centres undefined) | 31.6% (active) |
| CCOc1ccc(C(=O)NC(=S)Nc2ccc(N3CCOCC3)c(Cl)c2)cc1[N+](=O)[O-] | 26.8% (active) |
| COc1cc(S(=O)(=O)N(Cc2cccs2)C2CC2)ccc1-n1cnnn1 | 3.27% (inactive) |
| COc1ccc(C(C#N)Nc2ccc(C)cc2)cc1 (centres undefined) | 29.2% (active) |
| Nc1[nH][nH]c(=O)c1N=Nc1ccc2c(c1)OCO2 | 28.4% (active) |
| O=C1Cc2ccccc2Sc2ccc(Cl)cc21 | -9.53% (inactive) |
| Cc1ccc(Cl)cc1NC(=O)C1CCCN(c2cnccn2)C1 (centres undefined) | -0.03% (inactive) |
| O=[N+]([O-])c1ccc(F)cc1Oc1nc(-c2cccnc2)nc2ccccc12 | -3.66% (inactive) |
| O=C(Cc1ccc(-n2c(=O)[nH]c3ccccc3c2=O)cc1)N1CCN(c2cccc(Cl)c2)CC1 | 50.8% (active) |
| O=C(COC(=O)c1cc([N+](=O)[O-])ccc1NCc1ccccc1)NC1CCCCC1 | 12% (inactive) |

| SMILES | inhibition |
| --- | --- |
| Cc1ccccc1NC(=O)Cc1nc(COC(=O)c2cccnc2Cl)cs1 | 2.11% (inactive) |
| O=C(Nc1ccc(N2CCN(C(=O)c3cccs3)CC2)cc1)c1cccnc1Cl | 35.9% (active) |
| O=C1C=C(c2cccc(Cl)c2)C[C@@H](c2ccc(F)cc2)C1 | 0.27% (inactive) |
| COc1ccccc1N1CCC(N2CCN(CC(C)(C)C)C(CCO)C2)CC1 (centres undefined) | -1.78% (inactive) |
| Cc1ccccc1N1CCN(CCCN2C(=O)C3CCCCN3C2=O)CC1 (centres undefined) | -1.82% (inactive) |
| O=[N+]([O-])c1ccc(Oc2ccc(F)cc2Br)c2ccncc12 | 41.4% (active) |
| CC(=O)N1c2ccc(S(=O)(=O)N3CCC(C(=O)NC4CCCC(C)C4C)CC3)cc2CC1C (centres undefined) | -4.4% (inactive) |
| Cc1ccc(C(=O)Cn2cc([N+](=O)[O-])nc2C)cc1 | 14.3% (inactive) |
| CN(CCc1ccccn1)C(=O)c1ccc(OC2CCN(CCc3ccccc3)CC2)cc1 | 33.7% (active) |
| O=C(C(c1ccccc1)c1ccccc1)N1CCN(CC(O)COc2ccccc2)CC1 (centres undefined) | 1.24% (inactive) |
| O=P(O)(CP(=O)(c1ccccc1)c1ccccc1)c1ccccc1O | -2.71% (inactive) |
| O=C(N/N=C/c1cccc(OC(=O)c2ccc([N+](=O)[O-])cc2)c1)c1cccnc1 | -5.79% (inactive) |
| Cc1ccccc1N1CCN(CCCOc2ccc3c(C)cc(=O)oc3c2)CC1 | 15.9% (inactive) |
| COc1cccc(OC)c1C(=O)NC(=S)Nc1ccc(N2CCOCC2)c(Cl)c1 | -0.51% (inactive) |
| CCOC(=O)N1CCN(S(=O)(=O)c2ccc3c(c2)C(C)C(=O)N3)CC1 (centres undefined) | -2.51% (inactive) |
| COc1ccc(C2(CNC(=O)C(c3ccccc3)c3ccccc3)CCOCC2)cc1OC | 0.76% (inactive) |
| O=C(CCN1CCCO1)N1CCCC(N2CCN(c3cccc(C(F)(F)F)c3)CC2)C1 (centres undefined) | 4.25% (inactive) |
| O=C(CCCN1C(=O)C2C3C=CC(C3)C2C1=O)N1CCN(c2ccccc2)CC1 (centres undefined) | -3.87% (inactive) |
| Cc1ccc(S(=O)(=O)N(C)CC(=O)OCC(=O)N2CC(=O)Nc3ccccc32)cc1 | 2.05% (inactive) |
| Cc1ccc(/C=N/NC(=O)COc2ccccc2-c2ccccc2)cc1 | 2.18% (inactive) |
| Cc1ccsc1/C=C1\SC(N2CCOCC2)=NC1=O | 1.19% (inactive) |
| CC(C(=O)Nc1ccc(O)c(C(=O)O)c1)N1C(=O)/C(=C/c2cccs2)SC1=S (centres undefined) | 2.96% (inactive) |
